Screening data as filed in PubChem BioAssay.
Statin myotox sup: suppressors of statin myotoxicity in C2C12 myotubes, primary screen, cell-based, single point, plate reader; C2C12 myotubes + simvastatin, ATP luminescence, 48 h; scaled: DMSO 0, geranylgeraniol control 100; rescue of ATP level, % at 7.49 µM; 330,000 compounds, 0.78% hits; AID 602340, 2012;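 active = mean ATP rescue above about 67%, or every replicate alone reaching that limit, limit read from the data, passing the limit was not always enough; inconclusive = no clear call, values can overlap the other calls; inactive = mean under the limit and some replicate under it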;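 note: myotubes were challenged with 10 µM simvastatin during compound exposure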
esBAF inh: Bmi1 luciferase reporter increase in mESCs, primary screen, esBAF inhibitor project, mouse ES cells, Bmi1 luciferase knock-in, single point; 350,000 compounds, 2% hits; AID 602393, 2012; 24 h; 100% = twice the neutral-well signal; reporter increase, % at 12.5 µM; in the data active = activation above about 40%; inconclusive = no clear call, values can overlap the other calls;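 note: a rise in the Bmi1 reporter signal indicates esBAF inhibition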
FXN GAA850 act: FXN promoter activators, primary screen, cell-based, luciferase luminescence, HEK293 lucGAA850; HEK293 lucGAA850 FXN promoter luciferase reporter, 24 h; percent of 10 µM SAHA response; activation, % at 6 µM; 360,000 compounds, 0.56% hits;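 active = activation above the average of all compounds screened plus 3 SD, cutoff fixed separately per campaign, cut at about 7.5% in these data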
MITF TRPM1 HTS: activators of MITF-driven TRPM1 promoter reporter, primary screen, cell-based, SK-MEL-5, luciferase, single point; AID 588334, 2011; activation, % at 12.5 µM; SK-MEL-5 TRPM1-promoter luciferase, 24 h; % of positive control, neutral wells = 0; 300,000 compounds, 0.75% hits;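 active = mean activation of at least 80% with every replicate also reaching 80%; inconclusive = mean reaches 80% but some replicate falls short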
Wnt act: Wnt/beta-catenin pathway activators, primary screen, cell-based, plate reader, single point; Wnt/beta-catenin reporter cell assay, activator; 300,000 compounds, 1.2% hits; activation, % at 9.35 µM; in the data active = activation above about 30%, passing the limit was not always enough; inconclusive = no clear call, values can overlap the other calls
GAA30 FXN cntr: GAA30 FXN promoter activators, confirmation, counter-screen for GAA850 frataxin promoter activator project, cell-based, luminescence, HEK293, lucGAA30, triplicate | shares compounds with FXN GAA850 act | HEK293 lucGAA30 FXN promoter luciferase, 24 h; DMSO = 0%, 5 µM ipriflavone = 100% | activation, % at 6 µM | 1,900 compounds, 66% hits;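 active = mean activation above the mean of solvent-only control wells plus 3 SD, cut at about 22% in these data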;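 note: counterscreen of GAA850 promoter hits where activity marks nonselective or luminescence artifacts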
FXN GAA850 conf: FXN GAA850 promoter activators in reporter cells, confirmation, cell-based, luminescence, HEK293 lucGAA850, triplicate; shares compounds with FXN GAA850 act; HEK293 lucGAA850 FXN promoter luciferase reporter, 24 h; 100% = activation by SAHA; activation, % at 6 µM; 1,900 compounds, 86% hits; AID 588351, 2011;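 active = mean activation above a set limit taken from the primary screen, cut at about 8% in these data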
Numbers stand for hits; 0 = inactive; ? = inconclusive; - = not tested or not shown. Hits are enriched below; roughly 3.3% of the tested compounds scored in any of these assays.

SMILES | Statin myotox sup | esBAF inh | FXN GAA850 act | MITF TRPM1 HTS | Wnt act | GAA30 FXN cntr | FXN GAA850 conf
COC(=O)C[C@@H]1CC[C@@H]2[C@H](COc3ccc(NS(=O)(=O)c4cccc(F)c4)cc3C(=O)N2C)O1 | 0 | 0 | - | - | - | - | -
COc1ccc(-c2noc(-c3ccoc3C)n2)cc1OC | - | - | 7.8 | 89 | 0 | 96 | 33
Cc1cc(C(=O)CSc2n[nH]c(N)n2)c(C)n1-c1ccccc1 | 0 | 0 | 8.9 | 0 | 0 | 101 | 28
CC(=O)N1[C@H](C(=O)NCC2CC2)[C@@H](CO)[C@@H]2Cn3c(ccc(-c4ccccc4F)c3=O)[C@@H]21 | 0 | 0 | - | - | - | - | -
CCS(=O)(=O)Nc1ccc2c(c1)C(=O)N(C)C[C@@H](OC)[C@@H](C)CN(Cc1nccs1)[C@H](C)CO2 | 0 | 0 | - | - | - | - | -
OCC1OC(n2cnc3c(NC4CCCCC4)ncnc32)C(O)C1O (stereo not given) | 0 | 0 | 9.6 | 0 | 0 | 37 | 17
Cc1cc(C(=O)Nc2cccc3c2O[C@@H](CN(C)S(=O)(=O)c2ccc(Cl)cc2)[C@H](C)CN([C@@H](C)CO)C3=O)n(C)n1 | 0 | 0 | - | - | - | - | -
C=CCn1c(SC(C)C(=O)NCc2ccc3c(c2)OCO3)nc2scc(-c3ccccc3)c2c1=O (stereo not given) | 0 | 0 | 7.8 | 0 | - | 0 | 10
COc1ccc(-c2cc(-c3ccccc3)n[nH]2)c(O)c1 | 0 | 83 | 8.2 | 0 | 0 | 121 | 38
C[C@@H]1CN([C@@H](C)CO)C(=O)c2cc(-c3cccc(F)c3)cnc2O[C@H]1CN(C)Cc1cccnc1 | 0 | 0 | - | - | - | - | -
CN1C(=O)c2cc(NC(=O)c3ccc(F)c(F)c3)ccc2OC[C@H]2O[C@@H](CC(=O)O)CC[C@@H]21 | 0 | 0 | - | - | - | - | -
CCCCCCOc1ccc(/C(C)=N/NC2=NCCN2)cc1[N+](=O)[O-] | - | - | 7.8 | 0 | 0 | 28 | 17
C[C@H](O)C#Cc1ccc2c(c1)O[C@@H](CN(C)CC1CC1)[C@H](C)CN([C@@H](C)CO)S2(=O)=O | 0 | 0 | - | - | - | - | -
O=c1[nH]c(Sc2ccc([N+](=O)[O-])cc2[N+](=O)[O-])nc2ccccc12 | - | - | 0 | - | 0 | - | -
CCCC(=O)Nc1ccc2c(c1)C(=O)N(C)C[C@@H](OC)[C@@H](C)CN(C(=O)C1CCCC1)[C@@H](C)CO2 | 0 | 0 | - | - | - | - | -
CC(C)(C)c1csc(NC(=O)CS(=O)(=O)c2ccccc2)n1 | 0 | 0 | 7.9 | 0 | 0 | 51 | 15
CO[C@H](CN(C)Cc1cc(F)ccc1F)[C@H](C)CN(C(=O)Nc1ccc(F)cc1)[C@H](C)CO | 0 | 0 | - | - | - | - | -
Cc1ccccc1OCC(=O)Nc1ccccc1-c1ccccc1NC(=O)COc1ccccc1C | - | - | 15.2 | 0 | - | 0 | 11.4
CCCC(=O)Nc1ccc2oc(-c3ccncc3)nc2c1 | 0 | 0 | 0 | 0 | 0 | - | -
O=C(NN1CCOCC1)c1cccc(COc2cccc(Br)c2)c1 | - | - | 8.0 | 0 | 0 | 89.8 | 37.3
COc1ccc(NS(=O)(=O)c2cc(NC(=O)CNC(=O)c3cccc(OC)c3)ccc2C)cc1 | - | - | 7.9 | 0 | 0 | 32 | 18
Fc1ccccc1N=C1NN=C(c2ccccc2)CS1 | 0 | 52.9 | 8.0 | 0 | 0 | 123.7 | 40.5
CN(C)C(=O)[C@@H]1[C@@H](CO)[C@@H]2Cn3c(ccc(-c4cccnc4)c3=O)[C@@H]2N1Cc1ccccc1F | 0 | 0 | - | - | - | - | -
COc1ccc(C2CC(=O)C(c3ccc(Br)cc3)=CN2Cc2ccccc2)cc1 (stereo not given) | - | - | - | - | 0 | - | -
CCCCCc1ccc(-c2nnc(N)s2)cc1 | 0 | ? | 7.8 | 0 | 0 | 78.1 | 21.1
O=[N+]([O-])c1ccc2c(c1)/C(=N\O)c1ccccc1-2 | 0 | 0 | 0 | 0 | 0 | - | -
CC(=O)Nc1ccc(N(CC(O)Cn2c3ccccc3c3ccccc32)S(=O)(=O)c2ccc(C)cc2)cc1 (stereo not given) | - | - | 16 | 0 | 0 | 0 | 12
COC(=O)c1c(-c2ccccc2)csc1NC(=O)c1ccco1 | 0 | 98 | 11 | 105 | - | 110 | 45
CCCC(=O)Nc1ccc2c(c1)OC[C@H](C)N(C(=O)CC1CC1)C[C@H](C)[C@H](OC)CN(C)C2=O | 0 | 0 | - | - | - | - | -
